{"source": "PubChem BioAssay AID485317", "about": "(Broad Institute, 2010)", "note": "Hit rate of the full screen: of about 290,000 compounds, about 11,000 (3.8%) were called active. What follows is part of a selection rich in actives, with near analogues and random picks from the rest. Unmarked numbers belong to inactive results.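 The calls were made as follows: active = mean replicate inhibition above about 79%, with every replicate also reaching it (limit read from the data); inconclusive = only one of the two criteria met; inactive = mean below limit and not every replicate reaching it.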", "data": [{"target": "FAD-linked sulfhydryl oxidase ALR (Homo sapiens) (UniProt P55789)", "sequence (P55789 whole entry, looked up)": "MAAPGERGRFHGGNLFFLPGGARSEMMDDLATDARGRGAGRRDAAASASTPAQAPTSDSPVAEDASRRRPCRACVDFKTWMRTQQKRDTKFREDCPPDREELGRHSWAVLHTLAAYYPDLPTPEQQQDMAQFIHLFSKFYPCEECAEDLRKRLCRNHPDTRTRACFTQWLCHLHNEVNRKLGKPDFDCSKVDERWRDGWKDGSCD", "experiment": "inhibitors of human ALR sulfhydryl oxidase, primary screen, biochemical, H2O2 detection, HRP-luminol luminescence, single point (AID 485317)", "details": "purified ALR, DTT oxidation, active compounds read high, concentration not given here", "values": [{"molecule": "Cc1occc1C(=O)Nc1cccc(S(=O)(=O)N2CCOCC2)c1", "inhibition": "-1.99%"}, {"molecule": "O=C(CSc1nnc(-c2cccnc2)n1Cc1ccco1)c1ccc(Cl)c(Cl)c1", "inhibition": "98.2% (active)"}, {"molecule": "Cc1cc(-c2cccs2)nc(-n2cccc2)n1", "inhibition": "23.5%"}, {"molecule": "O=C(N/N=C/c1ccc(O)c(O)c1)C1c2ccccc2Oc2ccccc21", "inhibition": "99% (active)"}, {"molecule": "COC(=O)c1ccc(NS(=O)(=O)c2cc3c4c(c2)C(C)C(=O)N4CCC3)cc1", "note": "(stereo not drawn)", "inhibition": "-2.24%"}, {"molecule": "O=C(Nc1cccc(S(=O)(=O)N2CCCCC2)c1)c1cncc(Br)c1", "inhibition": "-4.78%"}, {"molecule": "Cc1ccc(N=C2NC(=O)/C(=C/C=C/c3ccco3)S2)cc1C", "inhibition": "88.6% (active)"}, {"molecule": "COc1ccc(C(=O)Nc2cccc(NC(=O)c3ccc(OC)cc3OC)n2)c(OC)c1", "inhibition": "-5.93%"}, {"molecule": "O=C(O)Cc1ccc(NCc2ccccc2Cl)cc1", "inhibition": "97.2% (active)"}, {"molecule": "COc1ccc(Cl)cc1NC(=O)COC(=O)c1ccc(Br)o1", "inhibition": "3.97%"}, {"molecule": "COc1cc(OC)cc(C(=O)NCC(=O)OCC(=O)NC(C)CCc2ccccc2)c1", "note": "(stereo not drawn)", "inhibition": "-4.51%"}, {"molecule": "COc1ccc(-c2cc(C(=O)N(C)Cc3ccc(OC)c(OC)c3OC)c3ccccc3n2)cc1OC", "inhibition": "0.485%"}, {"molecule": "CC1(C)CC[C@@]2(C(=O)O)C(C1)C1=CCC3[C@@]4(C)CC[C@H](O)C(C)(C)C4CC[C@@]3(C)[C@]1(C)C[C@H]2O", "note": "(stereo partly drawn)", "inhibition": "-9.85%"}, {"molecule": "CCC(C)Cn1c(O)cc2nn(-c3nc4ccccc4s3)c(=O)c-2c1C", "note": "(stereo not drawn)", "inhibition": "98.9% (active)"}, {"molecule": "Nc1ccccc1/C=N\\N=C/c1ccccc1N", "inhibition": "-2.8%"}, {"molecule": "O=C(NCCC1CCCCN1S(=O)(=O)c1ccc(F)cc1)C(=O)NC1CC1", "note": "(stereo not drawn)", "inhibition": "-2.2%"}, {"molecule": "N#Cc1ccc(CN2CCN(CC(=O)Nc3ccccc3C(=O)NC3CC3)CC2)cc1", "inhibition": "-2.66%"}, {"molecule": "CC1=NNC(=O)C1Cc1c(Cl)cccc1Cl", "note": "(stereo not drawn)", "inhibition": "13.8%"}, {"molecule": "COc1cccc(COC(=O)C2CCN(S(=O)(=O)c3cccs3)CC2)c1OC", "inhibition": "-64%"}, {"molecule": "COc1ccc(C(=O)NCc2ccccc2C)cc1S(=O)(=O)NC1CCCC1", "inhibition": "-15.1%"}, {"molecule": "CCn1c(COc2ccccc2)nnc1SCC(=O)Nc1ccc2c(c1)OCCO2", "inhibition": "-3.91%"}, {"molecule": "O=C(Nc1cccc(S(=O)(=O)NC2=NCCC2)c1)c1ccc(F)cc1F", "inhibition": "-7.53%"}, {"molecule": "CCCC[C@@H]1CN=C(N)N1CCc1cccc(F)c1", "inhibition": "-12.6%"}, {"molecule": "CCc1nc(SCC(=O)Nc2ccccc2OC)n[nH]1", "inhibition": "-18%"}, {"molecule": "CC1CCN(C2=NC(=O)/C(=C/c3cn[nH]c3-c3ccccc3)S2)CC1", "inhibition": "28.2%"}, {"molecule": "O=C(NCCCN1CCCC1=O)c1ccc(S(=O)(=O)Nc2ccccc2)cc1", "inhibition": "-9.87%"}, {"molecule": "CN(C)CCCNC(=O)c1ccc2[nH]c3ccccc3c2c1", "inhibition": "-6.4%"}, {"molecule": "COCOc1cc(O)c(C(=O)/C=C/c2ccc(OCOC)c(OCOC)c2)c(OCOC)c1", "inhibition": "94.9% (active)"}, {"molecule": "O=C(C1Cc2ccccc2CN1C(=O)c1ccco1)N1CCN(c2ccccc2)CC1", "note": "(stereo not drawn)", "inhibition": "50.3%"}, {"molecule": "COc1ccc(C(=O)OCC(=O)c2cc(C)n(CC3CCCO3)c2C)cc1[N+](=O)[O-]", "note": "(stereo not drawn)", "inhibition": "-3.78%"}, {"molecule": "CC(C)(C)NS(=O)(=O)NC(=O)C1=C(N2CCCC2)COC1=O", "inhibition": "2.74%"}, {"molecule": "C=CC[C@@H](CC(=O)NCCO)C(=O)N[C@H](C)COC(=O)[C@@H](CC=C)CC(=O)OC(C)(C)C", "inhibition": "4.16%"}, {"molecule": "CCOC(=O)NN1C(=O)c2ccccc2NC1c1cccc(O)c1", "note": "(stereo not drawn)", "inhibition": "-18.3%"}, {"molecule": "CC(=O)N1CCc2c(sc(NC(=O)CCS(=O)(=O)c3ccc(C)cc3)c2C(N)=O)C1", "inhibition": "-33.3%"}, {"molecule": "O=C(CSc1nc(O)c(Cc2ccccc2)c(=O)[nH]1)Nc1nc2c(s1)CCCC2", "inhibition": "99.1% (active)"}, {"molecule": "Clc1ccc(-c2csc(-c3ccncc3)n2)cc1", "inhibition": "-4.48%"}, {"molecule": "CC(=O)Nc1ccc(-c2csc(NC=C3C(=O)OC(C)(C)OC3=O)n2)cc1", "inhibition": "98.2% (active)"}, {"molecule": "Cc1ccc(CC2C(=O)N(c3ccc(F)cc3)C(=O)C2C)cc1", "note": "(stereo not drawn)", "inhibition": "1.22%"}, {"molecule": "CCC(O)CNc1nc(-n2nc(C)cc2C)nc2sc3c(c12)CC(C)(C)OC3", "note": "(stereo not drawn)", "inhibition": "-2.25%"}, {"molecule": "FC(F)(F)c1nnc2sc(-c3ccco3)nn12", "inhibition": "-7.15%"}, {"molecule": "O=C(COC(=O)c1cccc(Cl)c1)NC1CCCCCCC1", "inhibition": "-2.57%"}, {"molecule": "O=C(COc1ccccc1)N1CCc2ccccc2C1", "inhibition": "-0.403%"}, {"molecule": "COc1cccc(NC(=O)Cn2c3ccccc3c3nc4n(c(=O)c32)CCS4)c1", "inhibition": "85.8% (active)"}, {"molecule": "CC(C)(C)Nc1c(N)c(=O)oc2ccccc12", "inhibition": "72.1%"}, {"molecule": "COc1ccc(/C=C2\\SC(=O)N(CCC(=O)NC3CCS(=O)(=O)C3)C2=O)cc1", "note": "(stereo not drawn)", "inhibition": "-3.27%"}, {"molecule": "O=C(O)c1cccc(S(=O)(=O)N2CC=C(c3ccccc3)CC2)c1", "inhibition": "3.35%"}, {"molecule": "S=c1[nH]nc(CSCc2ccc(Cl)cc2Cl)n1-c1ccccc1", "inhibition": "1.91%"}, {"molecule": "CC(C)NC(=O)c1ccc(Cl)cc1Cl", "inhibition": "-6.81%"}, {"molecule": "O=C(Nc1ccc(NC(=O)c2ccc3c(c2)OCO3)cc1)c1cccc(Cl)c1", "inhibition": "4%"}, {"molecule": "COc1ccccc1CNC(=O)COC(=O)c1cccs1", "inhibition": "20.2%"}, {"molecule": "NC(=O)c1ccccc1NC(=O)c1ccccc1F", "inhibition": "0.399%"}, {"molecule": "CCn1nnc2cc(C(=O)Nc3ccc(C(=O)OC(C)C)cc3)ccc21", "inhibition": "-0.266%"}, {"molecule": "COc1ccc(C(=O)OCC(=O)NCCCc2ccccc2)cc1OC", "inhibition": "1.14%"}]}]}
